# Screening data as filed in PubChem BioAssay.
# The list is not random: actives were taken first. Their share in the collection is about 1.1%.
# AI-2 QS modul: modulators of Vibrio harveyi AI-2 quorum sensing system. hit rate 0.4% among 300,000. Vibrio harveyi JMH597 AI-2 luminescence/OD600 ratio, 9 h; stronger effect = lower value; strain lacks LuxN and CqsS sensors; 0 = neutral-control median. activity change, % at 7.5 µM; in the data active = activity change below about -75%, passing the limit was not always enough;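 note: luminescence divided by OD600 gain over 9 h not by final OD600 alone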
# NTR1 ag: agonists of human neurotensin receptor NTR1. hit rate 0.17% among 330,000. activation, % at 20 µM. NTR1-U2OS beta-arrestin-GFP spot imaging, agonist mode. P30989;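 active = activation at or above 40% of the spot to cytoplasm intensity ratio, with at least 20 cells analyzed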;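 note: 0% = DMSO without peptide and 100% = 100 nM NTR1 peptide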
# Target sequence (P30989 whole entry, looked up): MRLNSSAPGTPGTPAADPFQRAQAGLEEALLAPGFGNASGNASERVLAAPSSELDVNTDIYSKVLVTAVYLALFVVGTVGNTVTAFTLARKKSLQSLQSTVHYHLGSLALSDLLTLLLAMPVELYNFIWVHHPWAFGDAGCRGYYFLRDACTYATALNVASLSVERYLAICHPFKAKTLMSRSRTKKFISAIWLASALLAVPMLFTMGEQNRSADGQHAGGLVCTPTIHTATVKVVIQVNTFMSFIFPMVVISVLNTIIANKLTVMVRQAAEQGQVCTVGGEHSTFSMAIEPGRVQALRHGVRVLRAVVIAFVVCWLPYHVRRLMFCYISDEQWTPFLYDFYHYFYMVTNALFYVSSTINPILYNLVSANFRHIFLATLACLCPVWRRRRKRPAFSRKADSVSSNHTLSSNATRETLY
# VLA-4 inh: inhibition in a human VLA-4 binding assay | VLA-4 expressing cells, ligand binding flow cytometry | inhibition, % (about 7 µM as worked out from the volumes in the protocol) | AID 2557 | hit rate 0.2% among 330,000; in the data active = inhibition above about 50%
# DSG3 Ab inh: blocks pemphigus antibody binding to human desmoglein-3; DSG3-coupled beads, scFv-anti-DSG3-GFP binding, flow cytometry; stronger effect = lower value; binding (percent of control), % at 10 µM; hit rate 0.48% among 310,000; AID 588358;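 active = binding more than 3 SD below its plate's average and above zero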
# An asterisk follows results filed as active; x = no result given.
SMILES,AI-2 QS modul,NTR1 ag,VLA-4 inh,DSG3 Ab inh
O=C1[C@H]2[C@@H](c3ccc(F)cc3)N3C(=O)N(c4cccc(Br)c4)C(=O)[C@@]3(Cc3ccc(Cl)cc3)[C@H]2C(=O)N1C1CCCCC1,12,3,-14,-6.5*
CC(C)CN1CCN(Cc2nc(C(C)C)cs2)CC1CCO (stereo unspecified),0,-1,9,-8.8*
O=C(N/N=C/c1ccccc1)C(=O)N/N=C/c1ccccc1,14,-1,4,x
Cc1cc(CCNC=O)c(C)c2c1oc1ccccc12,x,x,x,97
COc1ccccc1NC(=S)NN=C(C)c1ccccn1,x,x,x,-0.8*
CC(C)(C)NS(=O)(=O)c1ccc(CCC(=O)Nc2ccc3c(c2)OCO3)cc1,14,-1,-4,-0.5*
Cc1ccc(S(=O)(=O)C2(C(=O)Nc3ccc(F)cc3)CC2)cc1,-8,-1,17,97
O=C(Cc1cccs1)Nc1ccc(NC(=O)c2ccco2)cc1,14,0,-5,-21*
COc1ccc(C(=O)Nc2ccc3oc(-c4cccnc4)nc3c2)cc1OC,30,0,-15,104
COC(=O)CCC(=O)OC1(C)C(=O)C=C2C=C(c3ccsc3)OC=C2C1=O (stereo unspecified),48,-4,-14,43*
Cc1c(NC(=O)COC(=O)c2cccc(F)c2)c(=O)n(-c2ccccc2)n1C,x,x,x,95
CCN(c1ccccc1)S(=O)(=O)c1ccc(Cl)c(NC(=O)c2ccc(=O)[nH]n2)c1,x,-1,4,21*
Cc1cc(=O)oc2cc(OCC(=O)NC3(C#N)CCCCC3)ccc12,x,x,x,106
CC(=O)N1CCc2cc(S(=O)(=O)CCC(=O)N(C)c3cc(C)ccc3C)ccc21,25,-2,18,105
CC(C)CN(CC(C)C)c1nn[nH]n1,x,x,x,86*
CC1(C)CC(=O)C(C(O)c2ccccc2)C(C)(C)N1 (stereo unspecified),3,-1,-5,72*
COc1ccccc1Cn1c(SCC(N)=O)nc2c(oc3ccccc32)c1=O,x,x,x,83
CCOc1ccccc1NC(=O)C(=O)N/N=C/c1ccc([N+](=O)[O-])cc1,11,1,-3,93*
COc1ccc(NC(=O)/C(C#N)=C/c2ccc(Sc3nncn3C)c([N+](=O)[O-])c2)cc1,15,17,52*,99
COc1cc(NC(=O)COc2ccccc2Cl)ccc1NC(=O)c1cccs1,2,8,7,6.8*
COc1cc(-c2ccc3cc(OC)c(OC)c(OC)c3c2)cc(OC)c1OC,x,x,x,100
CCOc1ccc(/C=C/C(=O)Oc2ccc(OC)cc2)cc1,9,0,-8,95
CCn1c(-c2cccs2)nc2ccccc21,8,0,13,101
CC(C)CCNc1ncnc2c1nnn2Cc1ccccc1Cl,11,-1,3,84*
COc1ccc2nc(NC(=O)CSc3nnnn3C)sc2c1,-22,-1,9,-8.1*
SMILES,AI-2 QS modul,NTR1 ag,VLA-4 inh,DSG3 Ab inh
O=C1[C@H]2[C@@H](c3ccc(Cl)cc3)N3C(=O)N(c4cccc(Br)c4)C(=O)[C@@]3(Cc3ccc(Cl)cc3)[C@H]2C(=O)N1C1CCCCC1,24,1,25,98
Cc1cccc(OCc2nc(-c3ccc(Br)o3)no2)c1,-78*,1,22,116
Cc1ccc(CNC(=O)Nc2ccc3c(c2)N(C)C(=O)CS3)cc1,-78*,0,-1,86
Cc1ccc(S(=O)(=O)c2cnc3cc(C)nn3c2N)cc1,-90*,-1,-7,x
Cc1cccc(NC(=O)CSc2nnc(-c3ccco3)o2)c1C,53,0,0,100
S=C(Sc1ccc(Cl)cc1)Sc1ccc(Cl)cc1,3,14,0,x
O=C(COC(=O)C1COc2ccccc2O1)c1ccccc1 (stereo unspecified),x,x,x,103
O=C(Nc1ccccc1)c1ccc(C(=O)Nc2ccccc2)nc1,14,0,12,23*
CC(=O)Oc1ccc(Cl)cc1/C=C/c1cc(OC(C)=O)c2ccccc2n1,30,x,-36,x
COc1cc(C2=NOC(C(=O)Nc3ccc(C(C)=O)cc3)C2)cc(OC)c1OC (stereo unspecified),22,-1,-4,79*
Cc1ccc(C(=O)NCC(=O)N/N=C/c2sccc2C)cc1[N+](=O)[O-],17,-1,10,97
Nc1ccc2nc(-c3cccc(-c4nc5ccc(N)cc5[nH]4)c3)[nH]c2c1,10,0,-11,73*
CCCOc1c(OC)cccc1C1CC(=O)Nc2cc(OC)c(OC)c(OC)c21 (stereo unspecified),8,2,-5,100
O=C(N/N=C/c1cccnc1)c1cc(-c2ccc(Cl)cc2)nc2ccccc12,22,3,30,105
O=[N+]([O-])c1cccc(/C=C/c2nc[nH]c2[N+](=O)[O-])c1,6,0,0,63*
CC(C)(C)OC(=O)[C@H](Cc1ccccc1)NC(=O)c1nc[nH]c1C(=O)NCCCCCN,17,16,-2,104
CC(C)CNC(=O)CSc1ccc(S(=O)(=O)N2CCN(C)CC2)cn1,x,4,-1,100
O=C(O)CCCN1C(=O)/C(=C\c2ccc(-c3nc4ccccc4s3)o2)SC1=S,14,-2,-4,74*
O=C1Cc2cc(S(=O)(=O)Nc3ccc(F)cc3Cl)ccc2N1,x,10,14,100
Cc1ccc(NCCC(=O)c2ccccc2)cc1Cl,-15,9,5,89*
O=C(COC(=O)/C=C/c1cccc(F)c1)Nc1ccc(Cl)cn1,17,0,0,101
O=[N+]([O-])c1ccc(NCCCc2ccccc2)cc1,x,x,x,107
CCN(CC(=O)NC(C)(C)C)C(=O)COc1c(Cl)cc(Cl)c2ccc(C)nc12,-81*,11,-1,101
COc1ccc(CN(CCN(C)C)Cc2ccccc2)c(OC)c1,11,-4,8,78*
Cc1ccccc1-c1cnc2c(c1)C(=O)N([C@@H](C)CO)C[C@@H](C)[C@H](CN(C)Cc1ccccc1F)O2,x,x,x,99
SMILES,AI-2 QS modul,NTR1 ag,VLA-4 inh,DSG3 Ab inh
CC1CCN(C(=O)CSc2nc(C(C)C)nc3c2c(=O)n(C)c(=O)n3C)CC1,-9,6,11,116
Nc1nc(-c2ccc([N+](=O)[O-])cc2)cc(=O)[nH]1,x,x,x,91
COc1ccc(-c2[nH]c(-c3ccc(Cl)cc3)nc2SCC(=O)Nc2nccs2)cc1,23,22,-2,73*
COc1cc(C=NNc2ccccc2)ccc1OC(=O)c1ccccc1,x,x,x,100
Cc1nc2c(=O)[nH]n(C)c2nc1C,x,x,x,105
Cc1ccc(C(=O)CNc2ccc(C)c(Cl)c2)cc1,40,3,0,-6.7*
Cc1ccc(-c2csc3ncnc(SCC(=O)Nc4nnc(C)s4)c23)cc1,22,4,5,103
Cc1cc(=O)c(C(=O)O)c(C)n1-c1ccccc1,x,x,x,126
CC1CCCCN1C(=O)CN(C)S(=O)(=O)c1cccc2nsnc12 (stereo unspecified),16,0,12,x
